From PubChem BioAssay
Most compounds without a hit are left out; they make up all but 1.3% or so of the library.
BRCA1 expr up: BRCA1 expression activation; MCF7-BRCA1-FFLuc reporter, luminescence, 48 h; response scale: scaled: vehicle 0%, 10 µM genistein 100%; Potency, µM (doses to about 46.1 µM), for inactives: at the top dose activation, actives largely listed as activators; 380,000 tested, 1.1% active; AID 624202; further: potency means the concentration at half of the fitted maximal effect; nearly all actives have a fitted effect of over 80% in size
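Using MCF7 cells harboring a BRCA1 firefly luciferase reporter, plated 2 h before compound pinning, the screen measured luminescence after 48 h incubation. Responses were normalized to DMSO and 10 microM genistein, then fitted for concentration-effect.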
Mito fusion act: inhibitors of mitochondrial division or activators of mitochondrial fusion | 320,000 tested, 0.23% active | S. cerevisiae fusion-defective mutant growth rescue, CellTiterGlo 48 h | Potency, µM (doses to about 46.1 µM), for inactives: top-dose growth rescue (activation), usual class: activators; further: potency means the concentration at half of the fitted maximal effect; % of control where 0% means no effect; nearly all actives have a fitted effect of over 45% in size
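Temperature-sensitive fusion-defective S. cerevisiae (e.g. fzo1-1, mgm1-5) were grown with compound in YPEG medium (3% ethanol, 3% glycerol) for 48 hours at 37C. Growth rescue was measured as viability by CellTiterGlo luminescence after 10 minutes at ambient.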
p53 reactivation: restores transcriptional activity of mutant p53. Potency, µM (series often up to 92.2 µM), without a hit: at the top dose activity change, positive = activation, hits mostly activators. H1299 p53-A138V BP100-luciferase reporter, luminescence, 24 h. AID 504706. 320,000 tested, 0.063% active; further: potency means the concentration at half of the fitted maximal effect; % of control where 0% means no effect; nearly all actives have a fitted effect of over 45% in size
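p53-null H1299 cells stably carrying temperature-sensitive p53-A138V and a BP100-luciferase reporter were pinned with compounds (4-point, 1:5 series) and held 24 hrs at 37 deg C. Luminescence was read 10 min after detection reagent.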
TCR act: T cell receptor activation | primary human leukocytes, anti-CD3, IL-2 HTRF, 48 h | Potency, µM (doses to about 9.22 µM), inactives show at the highest dose activation of IL-2 secretion, most hits filed as activators | 330,000 tested, under 10 active | AID 504894; further: % of control where 0% means no effect
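IL-2 produced over 48 hr by a-CD3 bead-stimulated primary human leukocytes exposed to compounds was detected with a homogeneous time-resolved FRET immunoassay, 665nm acceptor signal after 320nm excitation.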
IL-2 act: activates IL-2 in a cell-based reporter assay; activation, % (series mostly up to about 46 µM); IL-2 activation reporter assay, cell-based qHTS; stimulated with anti-CD3/CD4/CD28 beads; in transgenic mouse T cells; AID 652025; 360,000 tested, 0.065% active; in the data active means activation above about 50%; inconclusive means mostly about 30% to 49%; further: 0% is about no effect
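EGFP and DsRed fluorescence is measured by plate cytometry in unstimulated transgenic mouse T cells exposed to compound for 60 minutes, then stimulated 18 hours at 37 degrees C with anti-CD3/anti-CD4 beads plus anti-CD28.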
Numbers without * were called inactive; ? = inconclusive; . = no result shown; ! = a repeat was not active; [ ] = another dose, or the depositor's remark. Unless noted, the call rests on the fitted dose curve; in most records, active means well fitted curve in the direction sought with a large enough effect; inconclusive means small, poorly fitted or top-dose-only effect, or another doubt; inactive means no such curve, though single readings can be large; an effect the other way counts as inactive or inconclusive.

SMILES	BRCA1 expr up	Mito fusion act	p53 reactivation	TCR act	IL-2 act
O=C(/C=C/c1ccccc1)NC(=S)Nc1ccccc1O	?	-12%	?	0%	0
Cc1cc2c(cc1C)C(c1cccc([N+](=O)[O-])c1)CC(=O)N2 (stereo not given)	-59%	24%	-3%	-1%[46.1 µM]	0
Nc1ccc(C(=O)OCc2nc3cc4ccccc4cc3[nH]2)cc1	0%	2%	1%	8%	1
Cc1ccc(NC(=O)/C=C/c2ccc(Cl)cc2)nc1	?	3%	20%	1%	0
COc1ccc(-c2cc3ccc(OCC(C)=O)cc3oc2=O)cc1OC	10µM*	0%	?	-9%	-2
Cn1/c(=N/NC(=O)c2ccccc2Br)sc2ccccc21	10µM*	2%	4%	-3%	0
Cc1ccccc1Nc1nc(N)nc(COC(=O)c2ccccc2)n1	14µM*	8%	?	2%[46.1 µM]	-2
Cc1cccc(-n2nnc(C(=O)Nc3ccc(F)cc3)c2N)c1	4.5µM*	11%	?	2%	1
COc1ccccc1-c1nn2c(-c3cc(C)[nH]n3)nnc2s1	10%	.	.	.	.
CN(C)CCN(CC1CCCN(Cc2ccccc2F)C1)C(=O)c1ccc(F)cc1 (stereo not given)	-7%	1%	20µM*	0%	-1
CC(C)(C)C(=O)N1CCC[C@H]1C(O)(c1ccccc1)c1ccccc1	7%	35µM*	-15%	-1%[46.1 µM]	-5
CCCOC(=O)c1ccc(NC(=O)C2CCCO2)cc1 (stereo not given)	11µM*	6%	?	0%	-2
ClC(Cl)(Cl)c1nc2ccccc2n2nncc12	-72%	13µM*	-14%	-4%	-3
COc1ccc(C(=O)/C=C/Nc2cc(C)on2)cc1	3.2µM*	-2%	?	0%	0
Cc1ccc2c(c1)c1c(c(=O)n(Cc3ccccc3)c(=O)n1Cc1cccc(F)c1)n2C	6%	.	.	.	.
CCCC(=O)n1nc(-c2ccco2)nc1SCc1ccccc1	?	13%	?	1%[46.1 µM]	-4
CCN(CC)S(=O)(=O)c1ccc2nc(NC(=O)c3ccco3)sc2c1	11µM*	0%	6%	-21%	-1
CC1CCCN(C(=O)CSc2nc3ncccc3[nH]2)C1 (stereo not given)	41%	0%	5%	-6%	0
CN(C)CCN(C(=O)c1cccs1)c1nc2cc3c(cc2s1)OCCO3	11µM*	-2%	23%	-6%	1
CCOc1ccc(-n2c(SCC(=O)Nc3cc(C)ccc3C)nc3c([nH]c4ccccc43)c2=O)cc1	-12%	.	.	.	.
Cn1nnnc1SCc1ccc(C(=O)Nc2ccc(Br)cc2)cc1	10µM*	-1%	12%	-1%	0
CCn1c(C)cc(/C=C2/SC(=O)N(C(C)C(=O)OC)C2=O)c1C (stereo not given)	4.5µM*	-3%	12%	-3%	0
O=[N+]([O-])c1cccc(NC(=S)N2CCCC2)c1	4%	-2%	?	-2%	-3
COc1ccc(C(=O)OC(C)C(=O)NC(C)CCc2ccccc2)c(OC)c1 (stereo not given)	-25%	11µM*	-7%	-1%	3
Cc1cc2c(s1)c1cnn(CC(=O)N3CCOCC3)c(=O)c1n2C	14%	.	.	.	.
SMILES	BRCA1 expr up	Mito fusion act	p53 reactivation	TCR act	IL-2 act
Cc1ccc(OCC(=O)N2CCCCC2)c(Br)c1	11µM*	-3%	?	4%	0
Cc1ccccc1NC(=O)CSc1nc2ccc(NC(=O)c3ccccc3)cc2s1	4%	.	.	.	.
N/C(=N\OC(=O)c1ccccc1[N+](=O)[O-])c1ccccn1	5µM*	6%	?	-6%	0
O=C(Nc1ccccc1C(=O)N1CCN(c2cccc(Cl)c2)CC1)C1=CSCCO1	-12%	35µM*	-8%	-2%	-2
CCOC(=O)C1=C(COC(=O)c2cccc(Br)c2)NC(=O)NC1C (stereo not given)	22%	-1%	4%	3%	-1
COc1ccc(/C(N)=N/OC(=O)c2ccco2)cc1OC	7.9µM*	1%	?	2%	1
COc1ccc(Nc2nc(N)nc(CSc3nccn3C)n2)cc1	3.2µM*	10%	-2%	-2%	0
N#Cc1ccc(-c2cn3c(n2)SCC3)cc1	95%	14%	18%	2%	0
CN(C)c1cc(N2CCOCC2)nc(C#N)n1	0%	.	.	.	.
Cc1ccc(NC(=O)COC(=O)CCC(=O)c2cccs2)c(Br)c1	3%	3%	4%	-17%	0
CC(C)(C)C(=O)N1CCN(c2nc3ccccc3s2)CC1	3.2µM*	-20%	?	2%	0
COc1ccccc1CNC(=O)CCCCn1c(=O)c2ccccc2n(CC(=O)Nc2c(C)cc(C)cc2C)c1=O	0%	.	.	.	.
Cc1ccc(NC(=O)c2ccc(F)cc2F)cc1	?	.	.	1%	1
CCOc1ccc(S(=O)(=O)N2CCN(c3nc(-c4ccccc4)nc4ccccc34)CC2)cc1	3%	.	.	.	.
Cc1[nH]c2ccccc2c1/C=C/c1c(C)[nH]c2ccccc12	-69%	.	.	.	.
Cn1cccc1-c1nc2ccc(NC(=O)c3cccs3)cc2[nH]1	?	5%	-12%	-14%	0
Clc1ccc(-n2nnnc2-c2cnc(-c3ccncc3)nc2-c2cccs2)cc1	-70%	14µM*	-11%	-2%[46.1 µM]	0
N#C/C(=C/c1ccc(-c2ccc(S(N)(=O)=O)cc2)o1)c1nc2ccccc2s1	-63%	6%	-17%	-15%[46.1 µM]	71*
COc1cccc(NC(=O)c2c(F)cccc2F)c1	?	-3%	8%	-8%	-2
CNc1c(Br)cc(C=O)cc1Br	4%	.	.	.	.
O=C(NCc1cccs1)c1cc(-c2ccc(O)cc2)on1	8.9µM*	-5%	10%	5%	1
O=C(O)CCc1nc(-c2ccccc2)c(-c2ccccc2)o1	.	16µM*!	.	.	.
COc1cc(/C=C(\C#N)C(=O)Nc2cccc(C(=O)O)c2)ccc1OCc1ccc(F)cc1	11µM*	5%	?	2%	0
C/C(=N\NC(=S)NC1CCCCC1)c1ccccc1	34%	-1%	25µM*	9%[46.1 µM]	-2
C/C(Cl)=C/CSc1nn2c(=O)c3ccccc3nc2s1	?	12%	?	-2%	0
CC(C)CN(C)C(=O)CCc1nnc(Cc2cccc(C(F)(F)F)c2)o1	10µM*	10%	?	.	0
COc1cc(/C=C/c2nc3ccccc3c(=O)[nH]2)ccc1OC(F)F	3.2µM*	7%	19%	4%	-3
COc1cc2nc(N3CCCN(C)CC3)nc(OC3CCN(C)CC3)c2cc1OC	0%	.	.	.	.
Cc1ccccc1CNC(=O)Nc1ccc(Cl)cc1	7.1µM*	1%	.	1%	-1
COc1ccsc1NC(=O)OCc1ccc(Cl)cc1	13µM*	-9%	10%	-31%	-2
